Screening results: PubChem, National Center for Advancing Translational Sciences (NCATS)
Glioma ERSR ind: induces the endoplasmic reticulum stress response in human glioma cells; U87-MG GRP78 promoter luciferase reporter, 16 h; Potency, µM, actives largely listed as activators; hit rate 0.02% among 420,000; AID 602332; active means well fitted activation curve with a large enough effect; further: series mostly up to about 76 µM; nearly all actives have a fitted effect of over 35% in size
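Stably transfected U87-MG human glioma cells carrying a GRP78-based luminescent sensor were seeded at 1000 cells/well, pin-dosed with compounds and incubated 16 h. Luciferase reagent was then added, and end-point luminescence was read after 10 min at room temperature.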
D1 ag: human D1 receptor agonism | HEK293 T-REx D1 cells, calcium flux, agonist mode | activation, % at 2 µM | hit rate 1% among 360,000
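Agonism was scored from calcium flux recorded over 180 s (1 read/s) after pintool compound addition, following a 10-cycle baseline. Cells were inducible force-coupled HEK293 TREx D1, plated overnight at 30 C and loaded with no-wash calcium dye.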
D1 PAM: potentiators of human D1 dopamine receptor; potentiation, % at 10 µM; P21728; hit rate 0.036% among 360,000; HEK293 TREx D1 cells, calcium flux, dopamine EC20 potentiation; in the data active means potentiation above about 30%
TRHR enhancer: TRH receptor (human) allosteric enhancement | P34981 | TRHR cells, fluo-8 calcium fluorescence, EC20 TRH enhancement | enhancement, % at 2 µM | hit rate 0.66% among 360,000 | AID 493056; in the data active means enhancement above about 30%
Target sequence (P34981 whole entry, looked up): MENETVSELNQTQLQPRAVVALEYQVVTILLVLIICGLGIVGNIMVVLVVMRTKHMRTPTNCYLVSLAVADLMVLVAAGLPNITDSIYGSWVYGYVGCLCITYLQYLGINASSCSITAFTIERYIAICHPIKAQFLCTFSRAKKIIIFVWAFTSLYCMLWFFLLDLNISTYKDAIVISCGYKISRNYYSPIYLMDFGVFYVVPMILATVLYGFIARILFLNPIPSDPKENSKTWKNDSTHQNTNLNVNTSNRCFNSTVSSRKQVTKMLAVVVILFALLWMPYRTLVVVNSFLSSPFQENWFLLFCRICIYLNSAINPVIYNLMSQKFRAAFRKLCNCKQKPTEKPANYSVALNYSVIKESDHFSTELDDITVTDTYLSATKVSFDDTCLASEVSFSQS
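TRHR-expressing cells loaded with fluo-8 calcium dye were read kinetically (ex 480/em 530) during compound addition, then stimulated with an EC20 of TRH (10 nM final). Enhancement of the Gq-mediated intracellular calcium response was scored.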
D1 antagonist: human D1 dopamine receptor antagonism; HEK293 TREx D1 cells, calcium flux, dopamine EC80; active compounds read low; hit rate 3.2% among 360,000; P21728; activity change, negative = inhibition, % at 10 µM; in the data active means activity change below about -30%
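Compound effects on dopamine-evoked calcium signalling were measured in tetracycline-induced HEK293 Trex D1 cells. Dopamine at EC80 followed a 180 s compound pre-read, and fluorescence was tracked kinetically for 180 s more.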
TRHR ag: agonists of human TRH receptor. hit rate 0.18% among 360,000. TRHR cells, calcium flux fluo-8, FDSS agonist mode. P34981. activation, % at 2 µM. AID 493084
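Steps: seed TRHR cells overnight; add fluo-8 no-wash Ca dye, RT 30 min–1.5 h; record 10 s baseline; pin-transfer compounds; monitor fluorescence 1 cycle/s for the agonist window. Calcium increases flag candidate agonists.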
Each line names hits and unclear results; the compound was inactive in the other large screens. A selection: hits, their analogues and other compounds. The true share with any hit is near 4%. Unless noted, no stated cut-off is given here; in the data, active means activation above about 30%; inactive means the rest.

CC1CCCCN1CC(O)COCc1ccccc1 (stereo unspecified)	none
Cc1cc(NS(=O)(=O)c2ccc(NC(=O)c3c(F)c(F)c(F)c(F)c3F)cc2)nc(C)n1	D1 antagonist -49
CCCC(=O)N1CCCC1(C)C(=O)NCc1ccc(SC)cc1 (stereo unspecified)	none (no result: D1 ag, D1 PAM, TRHR enhancer, D1 antagonist, TRHR ag)
c1cc(-c2ccc(CN3CCOCC3)cc2)n2ccnc2c1	none (no result: D1 ag, D1 PAM, TRHR enhancer, D1 antagonist, TRHR ag)
CCOC(=O)/C=C/C(=O)Nc1ccc(Oc2ccccc2)cc1	D1 antagonist -36
CCN(CC)S(=O)(=O)c1ccc2c(c1)c(=O)c(C(=O)NCc1ccccc1Cl)cn2C	none
CC1CCN(C(=O)CCc2nc3cc(S(=O)(=O)N(C)C)ccc3n2C)CC1	D1 antagonist -32
Cc1ccc(-n2nc3c(c2NC(=O)c2ccccc2Br)CS(=O)C3)cc1 (stereo unspecified)	D1 antagonist -42.6
O/C(=C\c1ccc2ccccc2n1)c1ccc(O)cc1O	D1 ag 71
Cc1ccc(C(=O)NCC(=O)OC(C)C(=O)Nc2ccc(N(C)C)cc2)s1 (stereo unspecified)	none
CCOc1ccc(C2N(c3ccc(OC)cc3)C(=O)C3CCCN32)cc1OC (stereo unspecified)	none (no result: D1 PAM)
CCOc1ccc(C(=O)Nc2ccc(N3CCN(C(C)=O)CC3)cc2)cc1[N+](=O)[O-]	none
CCN(CC)S(=O)(=O)c1cccc(NC2=NCCCCC2)c1	D1 antagonist -36.2
Cc1c(C(=O)N(Cc2ccco2)Cc2cccs2)oc2ccccc12	none (no result: D1 PAM)
C/C(CC(=O)Nc1ccc(C)c(Cl)c1)=N\NC(=O)c1cccc(O)c1	TRHR enhancer 31.6
CC(C)=CCN1CCNC(=O)C1CC(=O)NCc1nc(C)c(C)s1 (stereo unspecified)	none
CN(C)c1ccc(/C=C2/CCCc3c2nc2ccccc2c3C(=O)O)cc1	none (no result: D1 ag, D1 PAM, TRHR enhancer, D1 antagonist, TRHR ag)
COc1ccc(-c2noc(-c3ccc(NCc4ccc(C)cc4)c([N+](=O)[O-])c3)n2)cc1OC	D1 antagonist -68
N/C(=N\OC(=O)COc1ccc2ccccc2c1)c1ccccn1	D1 antagonist -52.8
Cc1cccc(NS(=O)(=O)c2ccc(C)c(C(=O)NCCCN3CCOCC3)c2)c1	none
CC(=O)c1cccc(NC(=O)Cn2c(C)c3cnn(-c4ccccc4)c(=O)c3c2C)c1	none
C=CCn1cc(/C=C/c2cc[n+](C)cc2)c2ccccc21	D1 ag 38.3
O=C(Nc1cccc(NC(=O)c2ccc(Cl)cc2)n1)c1ccc(Cl)cc1	D1 antagonist -33
CCc1ccc(CN(C(=O)Nc2cccc(Cl)c2)c2ccccn2)cc1	D1 ag 31.3
COc1ccc2nc(NC(=O)c3nc(S(=O)(=O)Cc4ccc(C)cc4)ncc3Cl)sc2c1	none
Cc1ccc(Sc2cc(C(=O)NCCCN(C)C)c3ccccc3n2)cc1	D1 ag 34.0
COc1ccc(/C=C2/N=C(SCC(=O)Nc3cc(C)on3)N(c3ccccc3)C2=O)cc1	none
CCC(=O)c1ccc(OCC(=O)OCC(=O)NCCC2=CCCCC2)cc1	D1 antagonist -31
Cc1cc(C)c(C(=O)Nc2ccc(S(=O)(=O)Nc3onc(C)c3C)cc2)c(C)c1	D1 antagonist -82
CSc1ncccc1C(=O)N1CCOc2ccc(C(C)(O)CCn3cccn3)cc2C1 (stereo unspecified)	none (no result: D1 ag, D1 PAM, TRHR enhancer, D1 antagonist, TRHR ag)
N=c1c2c(-c3ccccc3)c(-c3ccccc3)n(Cc3ccco3)c2ncn1CCCN1CCOCC1	none
Cc1ccc(S(=O)(=O)Nc2nc3n(n2)C(c2ccc(F)cc2)C=C(c2ccccc2)N3)cc1 (stereo unspecified)	none
O=C(CCNC(=O)c1ccc([N+](=O)[O-])cc1)Nc1ccc(F)cc1	D1 antagonist -38.9
CCN(CC)S(=O)(=O)c1ccc(Cl)c(NC(=S)NC(=O)C2CCCC2)c1	D1 ag 32 (no result: D1 PAM)
CC(=O)C[C@H]1[C@H](O[C@H]2[C@H](OC(C)C(=O)N[C@@H](C)C(=O)N[C@H](CCC(=O)N[C@@H](CCCCN)C(=O)N[C@H](C)C(=O)O)C(N)=O)[C@@H](NC(=O)O)C(O)O[C@@H]2CO)O[C@H](CO)[C@@H](O)[C@@H]1O (stereo partly specified)	none (no result: D1 ag, D1 PAM, TRHR enhancer, D1 antagonist, TRHR ag)
COc1cc(OC)c(/C=C/c2ccccn2)c(OC)c1	none (no result: D1 ag, D1 PAM, TRHR enhancer, D1 antagonist, TRHR ag)
CCCCCCNc1ccc(/C=C/c2ccnc3ccccc23)cc1	none (no result: D1 ag, D1 PAM, TRHR enhancer, D1 antagonist, TRHR ag)
Cc1cc(C)cc(OCC(=O)NCC(c2ccc(Cl)cc2)N2CCCCC2)c1 (stereo unspecified)	none
COc1ccc(Cn2c(-c3ccccc3)nc3c(c(=O)c4ccccc4n3C)c2=O)cc1	D1 PAM 40
CCCCC1CCC(C(=O)N2CC(=O)Nc3ccc(C)cc3C2c2ccc(F)cc2)CC1 (stereo unspecified)	D1 antagonist -53
